# Screens as filed in PubChem.
# The list is a sample of the results.
# aSyn UTR act: Activators via SNCA 5'UTR binding, MLPCN | alpha-synuclein 5'UTR reporter, activators screen | activity score, % (tested at 7.5 µM), hits read low | actives 7.1% (n = 300,000) | AID 1814, 2009; in the data active means activity score below about -60%
# * = called active by the depositor.
SMILES,aSyn UTR act
O=C(Nc1ncc([N+](=O)[O-])s1)c1ccccc1Br,-126.3*
COc1ccc(/C=N/Nc2cc(C)nc3ccc(OC)cc23)c(OC)c1,116.6
C/C(=N\Nc1ccc(F)cc1F)c1ccc(Br)s1,-81.0*
COc1cc2nc(CN(C)Cc3ccc(OC)c(OC)c3OC)[nH]c(=O)c2cc1OC,-90.4*
COC(=O)C(Cc1ccc(OC(=O)c2ccc(C)cc2)cc1)N1Cc2ccccc2C1=O (stereo not given),-66.7*
O=C1c2cc(F)ccc2-n2c1nc1ccccc1c2=O,65.8
Cc1ccc(-n2ncc3c(N4CCCC4)ncnc32)c(C)c1,-114.5*
COc1ccc(C2NN=C(c3ccc(C)cc3)S2)cc1 (stereo not given),-171.8*
Cn1ncc([N+](=O)[O-])c1C(=O)Nc1ccc(-c2nc3ccccc3o2)cc1,-129.5*
CCCSc1nnc(NC(=O)Nc2ccccc2OC)s1,-143.6*
CCOC(=O)c1ccc(S(=O)(=O)NCCN(CC)CC)cc1,51.6
O=C(NCc1cccs1)c1cc(-c2ccc(O)cc2)on1,-157.2*
O=C(CC(=O)c1ccccc1)Nc1ccc2c(c1)OCCO2,-119.3*
[2H]C(CCOS(N)(=O)=O)c1ccc(C(C)(C)C)cc1 (stereo not given),80.0
Cn1c(SCCOc2ccc(F)cc2)nnc1-c1ccncc1,-62.4*
NC(=O)C1CC(=O)N(c2ccc(OCc3ccc(Cl)cc3)cc2)C1 (stereo not given),-146.0*
CCCOc1ccc(/C=C/C(=O)Nc2ccc([N+](=O)[O-])cc2)cc1,68.0
CN(c1ccc(C(=O)NCCSCc2ccco2)cc1)S(C)(=O)=O,-75.9*
O=C(/C=C1\NC2(CCCC2)Cc2ccccc21)C(=O)N/N=C/c1ccccc1O,74.3
COc1ccc(-n2c(C)cc(/C=C3/SC(=S)N(C)C3=O)c2C)cc1,-85.4*
COc1ccc(NC(=O)CSC2CCCCC2)cc1,-157.7*
CCc1ccc(C(=O)N/N=C/c2ccc(Cl)cc2Cl)nc1,-75.1*
Cc1cccc2c1-c1sc(C(=O)Nc3nccs3)cc1CO2,-213.2*
Cc1ccc(-n2nc(C)c3c2OC(N)=C(C#N)C3c2ccc(F)cc2)cc1 (stereo not given),-74.8*
CC(O)CNC(=O)C1CCN(Cc2ccc(OCc3ccccc3)cc2)CC1 (stereo not given),-126.2*
SMILES,aSyn UTR act
C/C(=N/NC(=O)c1cc2ccccc2cc1O)C1C(=O)c2ccccc2C1=O,-93.9*
CC(=O)c1c(C)[nH]c(C(=O)NCCc2c[nH]c3ccccc23)c1C,-89.3*
CCc1ccc(N2NC(=O)/C(=C/C=C/c3ccco3)C2=O)cc1,-77.9*
CC1CCN(c2ccc3c(c2)S(=O)(=O)c2ccccc2C3=O)CC1,-139.9*
COc1ccnc(N2CCN(c3ccccc3)CC2)c1C#N,-80.4*
O=C(/C=C/c1ccco1)NC(=S)Nc1ccccc1O,-120.6*
CCOc1ccccc1NC(=O)n1ncc2c(C)cccc21,-68.5*
Oc1ccc(-c2nnc(SCC3CCCCC3)o2)cc1,-131.6*
COc1cccc(NC(=O)/C=C/c2ccccc2[N+](=O)[O-])c1,-202.4*
COc1ccc(C)c2sc(=NC(=O)c3cccc(N4C(=O)CCC4=O)c3)n(C)c12,-92.9*
COc1ccc(CSc2nnc(SCc3ccc([N+](=O)[O-])cc3)s2)cc1,-121.6*
O=C(Nc1ccc(Br)cn1)c1cccc(-c2cc3ccccc3oc2=O)c1,-112.3*
O=C(NCCc1c[nH]c2ccccc12)c1ccc2c(c1)OCO2,-142.4*
CC(=O)Nc1ccc(N2N=C(C)C(N=Nc3ccccc3)C2=O)cc1 (stereo not given),-98.5*
CCC(CC)c1nnc(NC(=O)c2ccc3ccccc3n2)s1,-85.7*
CCOC(=O)c1sc(N/N=C/c2cccc(C)c2)nc1C,-175.3*
CCOC(=O)c1cc(-c2ccc(C)cc2)nc2nc(SC)[nH]c(=O)c12,49.3
Cc1cc(=O)oc2cc(NC(=O)c3c(Cl)cnn3C)ccc12,-76.1*
COc1cc(/C=N\NC(=O)c2ccc(C)nc2)ccc1OC(=O)c1ccc2c(c1)OCO2,-67.2*
O=C1CCC2S/C(=C/Nc3ccc(C(F)(F)F)cc3)C(=O)N12 (stereo not given),99.4
CC(C)CNC(=S)NC(=O)c1ccccc1Cl,-93.2*
Cc1cccc(-c2nnc(SCc3ccccc3)o2)c1,-102.4*
O=C(NCCc1c[nH]c2ccccc12)c1cnc2sccn2c1=O,-151.9*
COc1ccc(C(=O)CNc2ccccc2Br)cc1,-180.8*
O=C(CSCc1c(F)cccc1F)Nc1ccccc1,-116.4*
SMILES,aSyn UTR act
COc1ccc(C(=O)NCCC2=CCCCC2)cc1,57.0
CN1CCN(c2nc(-c3ccc(Cl)s3)cs2)CC1,-83.6*
CCOC(=O)c1c(CNc2ccncc2)n(C)c2cc(Br)c(O)cc12,-61.8*
O=C(Nc1ccccc1F)c1cc(Cl)sc1Cl,-62.5*
CCSc1nc(N)c2c3c(sc2n1)CCC3,-89.4*
O=[N+]([O-])c1ccc(/C=N/Nc2ccc3ccccc3c2)o1,-104.0*
Cc1ccc(-c2nnc(NC(=O)c3ccc([N+](=O)[O-])o3)o2)c(C)c1,-64.3*
COc1ccc(C(=O)c2c(C(F)(F)F)oc3c2C(=O)c2ccccc2C3=O)cc1OC,111.2
O=c1[nH]cnc2nn(-c3ccccc3)nc12,-82.0*
COc1cc(C(=O)Nc2ccc3ccccc3c2)cc(OC)c1OC,88.5
COc1ccc(NC(=O)c2cc3ccccc3cc2OC)cc1OC,-70.2*
CCOc1ccc(NC(=S)NCc2nc3ccccc3[nH]2)cc1,-69.3*
CCc1ccc(NC(=O)c2cnn3ccccc23)cc1,77.9
COc1ccc(-c2noc(CSc3nnc(CCc4ccccc4)n3-c3ccccc3)n2)cc1OC,51.7
CCC(Oc1ccccc1)C(=O)Nc1nc2ccccc2[nH]1 (stereo not given),-66.2*
COc1ccc(Oc2c(Cl)cnn(-c3ccc(Cl)c(Cl)c3)c2=O)cc1,72.7
CCCn1c(NCc2cccc(OC)c2O)nc2ccccc21,-82.0*
O=C(COc1cccc2c1CCNC2=O)Nc1cccc(C(F)(F)F)c1,-84.4*
CC1CCCCC1NC(=O)/C=C/c1nc2ccccc2s1 (stereo not given),-148.5*
CCNC(=O)COC(=O)c1ccc(-c2nc3ccccc3s2)s1,-67.2*
CCc1ccc(C(O)(CC(C)C)C(CN2CCOCC2)c2ccccc2)cc1 (stereo not given),56.5
COc1cc(/C=N/O)ccc1OCc1ccc(Cl)cc1,-97.3*
CN=C1S/C(=C\c2ccc(O)c(OC)c2)C(=O)N1C,-110.2*
CSCc1ccc(C(=O)Nc2cccc(C)c2C)cc1,-81.9*
O=C(Nc1nc2nccc(-c3ccccc3)n2n1)c1ccccc1,-82.8*
O=C(OCC(=O)c1cccc2ccccc12)c1ccc(CO)cc1,-98.2*
CN(C)c1ccc(CCc2ccc(N)cc2)cc1,84.1
